Active and inactive are the calls of the source.
Assays:
[1] = small molecules captured by biotinylated probe aFSTL3 – biochemical, small-molecule microarray, fluorescence 635/667, stem cell growth factor project, primary screen (AID 1064); conditions: higher = more signal;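 further: measures binding of the biotinylated anti-FSTL3 antibody to printed compounds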
[2] = binders from COS7 lysate, DM2A8 probe, primary screen, torsin A project, cell lysate, small-molecule microarray, fluorescence 635/667 (AID 1065); conditions: higher = more signal, COS7 lysate expressing mutant human TOR1A
[3] = small molecules captured by biotinylated probe aFGF2 – biochemical, small-molecule microarray, fluorescence 635/667, stem cell growth factor project, primary screen (AID 1067); conditions: higher = more signal;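 further: measures binding of biotinylated aFGF2 protein to printed compounds on slides; z-score merges feature fluorescence and signal-to-noise across triplicate slides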
[4] = small molecules captured by biotinylated probe aFGF10 – biochemical, small-molecule microarray, fluorescence 635/667, stem cell growth factor project, primary screen (AID 1071); conditions: higher = more signal;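 further: score merges 667 nm spot intensity and signal to noise from triplicate slides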
[5] = biological target: Neurogenic locus notch homolog protein 2 (Homo sapiens) (UniProt Q04721); experiment: small molecules binding Notch2 protein – biochemical, small-molecule microarray, 635 nm fluorescence, stem cell growth factors, primary screen (AID 1073); conditions: higher = more signal
Chain of Neurogenic locus notch homolog protein 2 (Homo sapiens) (Q04721 whole entry, looked up, canonical isoform): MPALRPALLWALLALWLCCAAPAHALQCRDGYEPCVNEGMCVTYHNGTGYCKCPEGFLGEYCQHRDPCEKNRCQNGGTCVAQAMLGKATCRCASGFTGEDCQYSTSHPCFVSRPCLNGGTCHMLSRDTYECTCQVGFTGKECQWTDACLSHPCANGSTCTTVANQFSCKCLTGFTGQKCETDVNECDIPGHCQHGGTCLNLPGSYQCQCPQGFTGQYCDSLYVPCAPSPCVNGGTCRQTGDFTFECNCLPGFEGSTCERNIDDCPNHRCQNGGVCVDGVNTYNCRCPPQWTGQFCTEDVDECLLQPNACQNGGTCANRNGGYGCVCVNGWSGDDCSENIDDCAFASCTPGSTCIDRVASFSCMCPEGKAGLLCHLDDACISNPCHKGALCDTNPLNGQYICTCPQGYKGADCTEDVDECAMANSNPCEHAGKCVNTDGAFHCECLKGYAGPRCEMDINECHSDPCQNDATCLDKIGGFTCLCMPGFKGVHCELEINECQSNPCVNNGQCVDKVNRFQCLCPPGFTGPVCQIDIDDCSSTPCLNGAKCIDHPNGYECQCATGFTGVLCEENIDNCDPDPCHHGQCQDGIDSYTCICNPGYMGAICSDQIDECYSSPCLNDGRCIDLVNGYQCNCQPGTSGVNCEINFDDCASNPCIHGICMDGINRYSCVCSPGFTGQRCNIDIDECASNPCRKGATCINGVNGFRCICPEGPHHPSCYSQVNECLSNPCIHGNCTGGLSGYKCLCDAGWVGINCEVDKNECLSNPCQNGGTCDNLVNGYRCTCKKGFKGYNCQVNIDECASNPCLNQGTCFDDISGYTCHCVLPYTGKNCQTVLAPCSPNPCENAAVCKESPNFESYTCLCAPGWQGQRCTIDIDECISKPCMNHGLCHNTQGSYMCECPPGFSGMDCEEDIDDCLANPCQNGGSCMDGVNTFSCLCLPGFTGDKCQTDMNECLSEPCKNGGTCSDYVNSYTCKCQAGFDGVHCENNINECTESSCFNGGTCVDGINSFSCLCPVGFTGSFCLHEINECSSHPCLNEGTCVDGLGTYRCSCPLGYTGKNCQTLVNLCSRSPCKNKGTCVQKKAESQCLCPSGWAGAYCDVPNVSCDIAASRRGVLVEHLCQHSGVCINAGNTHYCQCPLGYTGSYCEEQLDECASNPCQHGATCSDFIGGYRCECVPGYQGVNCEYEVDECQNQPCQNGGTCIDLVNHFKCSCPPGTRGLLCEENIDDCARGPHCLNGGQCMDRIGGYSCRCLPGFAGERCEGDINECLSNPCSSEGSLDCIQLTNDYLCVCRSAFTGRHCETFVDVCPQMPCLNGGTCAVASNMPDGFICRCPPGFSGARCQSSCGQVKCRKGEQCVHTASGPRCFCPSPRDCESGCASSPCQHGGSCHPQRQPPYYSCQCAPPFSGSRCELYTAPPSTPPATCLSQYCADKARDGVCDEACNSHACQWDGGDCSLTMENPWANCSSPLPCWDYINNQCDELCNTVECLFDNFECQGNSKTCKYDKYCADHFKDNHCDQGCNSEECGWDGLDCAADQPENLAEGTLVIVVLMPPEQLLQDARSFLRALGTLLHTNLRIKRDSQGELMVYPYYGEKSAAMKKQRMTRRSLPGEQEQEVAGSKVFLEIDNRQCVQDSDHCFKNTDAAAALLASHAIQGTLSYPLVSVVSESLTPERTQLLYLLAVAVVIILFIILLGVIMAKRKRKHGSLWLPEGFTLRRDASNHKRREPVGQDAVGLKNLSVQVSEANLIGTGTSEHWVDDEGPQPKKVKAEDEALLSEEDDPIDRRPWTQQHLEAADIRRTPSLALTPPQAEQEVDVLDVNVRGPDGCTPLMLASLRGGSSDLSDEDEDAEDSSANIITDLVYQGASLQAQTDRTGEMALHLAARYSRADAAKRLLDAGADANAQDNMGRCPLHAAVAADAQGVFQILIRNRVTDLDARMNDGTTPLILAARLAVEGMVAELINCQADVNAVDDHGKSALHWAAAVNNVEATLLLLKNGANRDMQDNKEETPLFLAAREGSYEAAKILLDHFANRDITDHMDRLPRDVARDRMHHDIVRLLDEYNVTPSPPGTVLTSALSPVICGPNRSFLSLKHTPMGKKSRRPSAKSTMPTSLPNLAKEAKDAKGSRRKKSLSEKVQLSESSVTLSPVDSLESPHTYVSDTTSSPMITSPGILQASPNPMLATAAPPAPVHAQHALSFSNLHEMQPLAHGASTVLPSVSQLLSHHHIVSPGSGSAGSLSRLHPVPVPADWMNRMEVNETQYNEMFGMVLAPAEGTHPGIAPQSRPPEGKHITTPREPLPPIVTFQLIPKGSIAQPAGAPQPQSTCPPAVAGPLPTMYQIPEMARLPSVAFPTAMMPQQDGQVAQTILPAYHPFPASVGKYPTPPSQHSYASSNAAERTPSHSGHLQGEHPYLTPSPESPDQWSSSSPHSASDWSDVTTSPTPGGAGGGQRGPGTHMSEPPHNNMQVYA

[6] = biological target: Pro-neuregulin-1, membrane-bound isoform (Homo sapiens) (UniProt Q02297); experiment: small molecules binding neuregulin-1 protein – biochemical, small-molecule microarray, fluorescence 635/667, psychiatric disease protein project, primary screen (AID 1075); conditions: NRG1 binding, 635 nm fluorescence, higher = more signal;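 further: score combines 667 nm spot fluorescence with signal to noise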
Chain of Pro-neuregulin-1, membrane-bound isoform (Homo sapiens) (Q02297 whole entry, looked up, the tested form may be a part, canonical isoform): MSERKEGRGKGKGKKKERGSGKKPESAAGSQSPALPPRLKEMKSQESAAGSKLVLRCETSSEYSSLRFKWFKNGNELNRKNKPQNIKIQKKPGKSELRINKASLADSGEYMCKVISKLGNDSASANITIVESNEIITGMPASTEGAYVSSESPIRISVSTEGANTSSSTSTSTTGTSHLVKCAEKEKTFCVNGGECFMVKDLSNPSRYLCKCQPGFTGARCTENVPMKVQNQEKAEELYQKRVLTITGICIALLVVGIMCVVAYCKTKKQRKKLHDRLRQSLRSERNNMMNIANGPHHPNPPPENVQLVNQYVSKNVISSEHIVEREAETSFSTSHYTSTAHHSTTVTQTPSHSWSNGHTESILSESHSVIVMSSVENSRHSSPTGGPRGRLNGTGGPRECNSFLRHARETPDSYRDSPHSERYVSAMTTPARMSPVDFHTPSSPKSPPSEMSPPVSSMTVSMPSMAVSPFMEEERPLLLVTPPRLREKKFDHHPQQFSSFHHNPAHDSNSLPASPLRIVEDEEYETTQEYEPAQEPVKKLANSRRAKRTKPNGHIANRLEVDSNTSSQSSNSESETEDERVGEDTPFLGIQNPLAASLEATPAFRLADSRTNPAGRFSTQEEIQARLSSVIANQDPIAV

[7] = system: Neuregulin-1 EGF-like domain; experiment: small molecules binding NRG1 EGF domain – biochemical, small-molecule microarray, 635 nm fluorescence, primary screen (AID 1081); conditions: higher = more signal;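 further: binding of the protein to compounds printed on small-molecule microarray slides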
[8] = FRG1 expression reporter modulators in myotubes – cell-based, C2C12 myotubes, firefly/Renilla luciferase, luminescence, FRG1 inhibition for FSHD, primary screen (AID 1084); conditions: FRG1 promoter luciferase, higher = more signal, called active from +8 up or from −8 down
[9] = small molecules captured by biotinylated probe aFST – biochemical, small-molecule microarray, fluorescence 635/667, stem cell growth factor project, primary screen (AID 1086); conditions: higher = more signal;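 further: score merges 667 nm fluorescence with signal-to-noise of each printed compound spot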
[10] = binders of probe aHhip on microarray, primary screen, stem cell growth factor project, biochemical, small-molecule microarray, fluorescence 635/667 (AID 1087); conditions: higher = more signal;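 further: score merges spot fluorescence at 667nm with spot signal to noise ratio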

Structure (SMILES) | composite z-score [1] | composite z-score [2] | composite z-score [3] | composite z-score [4] | composite z-score [5] | composite z-score [6] | composite z-score [7] | z-score [8] | composite z-score [9] | composite z-score [10]
C[C@@H]1C=CCC(=O)OC[C@H](C)C(=O)N2CCC[C@H]2C(=O)OC1 | -0.586 | 2.45 | -0.178 | 0.349 | 0.285 | -0.824 | 1.04 | 0.465 (inactive) | 0.165 | -0.0296
C[N+](C)(C)CCCCCCNC(=O)[C@@H]1C[C@@H]2C(=O)N3CCC[C@H]3C(=O)N2[C@@H]1c1cccc(OCCO)c1 | -0.0041 | 0.669 | -0.169 | -0.239 | -0.337 | 0.747 | 1.35 | 5.01 (inactive) | -0.128 | -0.48
CC(CCN1CCCCc2nc(C)c(C)cc21)=NOC(C)CN1CCCCc2nc(C)c(C)cc21 (stereo not given) | -0.275 | 1.93 | -0.15 | 0.682 | 1.48 | 0.963 | 1.28 | 0.748 (inactive) | 0.907 | 0.0174
C=C(/C(=C/C[C@H](OC(=O)c1ccncc1)c1ccc(OCCO)cc1)c1cnc2ccccc2c1)C(C)C | -0.185 | 0.727 | -0.047 | 1.09 | 1.29 | 0.7 | 1.13 | 1.66 (inactive) | 0.552 | -0.0296
Cc1cc2c(nc1C)CCCN2CC(C)ON=C1[C@H]2CCn3c(=O)n(-c4ccccc4)c(=O)n3[C@H]2[C@H](O)[C@@H]2O[C@H]12 (stereo not given in full) | -0.335 | 0.533 | 0.0477 | 0.73 | 0.36 | 0.0785 | 1.1 | -0.325 (inactive) | 0.265 | -0.194
CCOC(=O)C[C@H]1[C@H](OC(=O)c2cc3ccccc3oc2=O)[C@@H](NC(=O)c2ccc3ccccc3n2)c2cc(OCCCO)ccc2N1C(=O)c1ccccc1 | -0.189 | 0.459 | -0.0455 | 0.706 | 0.302 | 0.0269 | 0.736 | 0.331 (inactive) | 0.353 | -0.383
CC(C)CON=C1C[C@@H](O)[C@@H](O)[C@@H]2[C@@H]3C(=O)N(C[C@@H]4CCCO4)C(=O)[C@@H]3CC[C@H]12 | -0.549 | 0.254 | -0.116 | 0.421 | 0.595 | -0.0414 | 0.59 | -0.267 (inactive) | -0.179 | -0.406
O=C1C[C@]2(c3ccc([N+](=O)[O-])cc3)C(=O)N(CCN3CCOCC3)c3cc(CO)ccc3[C@H]2N1CC12CC3CC(CC(C3)C1)C2 | -0.0111 | -0.624 | -0.103 | -0.164 | -0.35 | 1.38 | -0.273 | 0.103 (inactive) | 0.337 | 0.312
COC(=O)[C@H](C)NC(=O)CCC1CC(OC(=O)NCCc2ccc(F)cc2)CC2(CCCC(COC(=O)NCC(c3ccccc3)c3ccccc3)O2)O1 (stereo not given in full) | -0.342 | -0.266 | -0.124 | 0.462 | 1.29 | 0.846 | 1.2 | 1.38 (inactive) | 0.107 | -0.247
O=C1[C@H]2[C@H]3[C@H](O)[C@H](O)CC(=NO[C@@H]4O[C@H](CO)[C@@H](O)[C@H](O)[C@H]4O)[C@@H]3CC[C@H]2C(=O)N1Cc1ccc2c(c1)OCO2 | -0.401 | -0.271 | -0.166 | 0.112 | 0.737 | 0.542 | 0.974 | 0.118 (inactive) | 0.181 | -0.201
CN(C)C(=O)[C@@]1(Cc2ccccc2)N=C(c2ccc(OCCCO)cc2)O[C@H]1c1ccccc1CN=[N+]=[N-] | 1.35 | 1.92 | 0.423 | 1.13 | 1.46 | 1.96 | 1.2 | -1.47 (inactive) | 1.42 | 0.898
O=C1C[C@@H](O)[C@@H](O)[C@@H]2[C@@H]3C(=O)N(c4cccc(Oc5ccccc5)c4)C(=O)[C@@H]3CC[C@@H]12 | -0.557 | 0.272 | -0.0598 | 0.516 | 1.26 | 0.713 | 1.01 | -0.211 (inactive) | 0.0399 | 0.0659
CCOC(=O)CCN1C(=O)[C@H]2[C@H]3[C@H](O)C=CC(=O)[C@@H]3CC[C@H]2C1=O | -0.619 | 0.153 | -0.108 | 0.408 | 0.25 | 0.262 | -0.0122 | -0.451 (inactive) | -0.0371 | -0.374
CCN1C(=O)[C@H]2[C@H]3[C@H](O)C=CC(=O)[C@@H]3CC[C@H]2C1=O | -0.456 | 0.236 | -0.0744 | 0.393 | 0.602 | -0.132 | 0.226 | 0.669 (inactive) | 0.243 | 0.312
O=C1NC(=O)C2C1C=CC(C(O)Cc1ccccc1)N2Nc1ccccn1 (stereo not given) | -0.368 | 0.0052 | -0.0154 | 0.477 | 1.14 | 1.79 | 0.934 | -0.518 (inactive) | 0.494 | -0.0618
CC(=O)OC[C@H]1O[C@@H](ON=C[C@@H](C)[C@H](OCc2ccccc2)C(C)C)[C@H](OC(C)=O)[C@@H](OC(C)=O)[C@@H]1OC(C)=O | -0.624 | 1.69 | -0.0959 | 0.372 | 0.55 | -0.927 | -1.19 | -0.703 (inactive) | 0.304 | -0.134
[N-]=[N+]=NCc1ccccc1C[C@]1(C(=O)NCc2ccccc2)N=C(c2ccc(OCCCO)cc2)O[C@H]1c1ccccc1N=[N+]=[N-] | 0.741 | -0.0741 | -0.0231 | 1.13 | 1.22 | 0.799 | 1.01 | -1.34 (inactive) | 1.16 | 0.295
